GALK inhibitor: inhibits human galactokinase | P51570 | Potency, µM (highest dose often 57.5 µM), without a hit: at the top dose activity, negative = inhibition, usual class: inhibitors | 44,000 tested, under 10 active | recombinant GALK, Kinase-Glo ATP luminescence, 1 h;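 further: plate controls were full GALK reaction for no effect and reaction lacking GALK for full effect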
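Human GALK (5 nM) was incubated with 35 uM ATP and 100 uM galactose in 20 mM HEPES pH 8.0 with MgCl2, NaCl, DTT and BSA for 1 h at room temperature. Remaining ATP was measured by Kinase-Glo Plus luminescence.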
FH mod: Identification of activators of human fumarate hydratase by quantitative high-throughput screening; Fumarate hydratase, mitochondrial (Homo sapiens), P07954; FH coupled MDH/diaphorase resazurin fluorescence, 15 min; Potency, µM (titrated, usually from 79.9 µM), inactives show at the top dose activity change, negative = inhibition, usual class: inhibitors; 0.22% of 54,000 active; AID 1347055, 2019; further: potency means the concentration at half of the fitted maximal effect; on the % scale 0 is the no-effect control and ±100 the full control effect; the screen sought activators but most active calls are inhibition curves; nearly all actives have a fitted effect of over 45% in size
GALC G270D act: galactocerebrosidase G270D activity enhancement, cell-based. 0.1% of 45,000 active. Potency, µM (series often up to 57.5 µM), usual class: activators. 145M-Twi-hGALC-G270D cells (Twitcher mouse brain line with human GALC G270D), HMU-beta-Gal fluorescence, 48 h. P54803; further: potency means the concentration at half of the fitted maximal effect; 0% is about no effect; nearly all actives have a fitted effect of over 65% in size
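Brain-derived Twitcher mouse 145M-Twi cells stably expressing human GALC-G270D or wild-type GALC, treated live, then residual GALC activity read by fluorescence of HMU-b-Gal substrate (0.1 mM final) in citrate-phosphate buffer pH 5.2 with sodium taurocholate. Signal increase indicates enhancement.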
GPR32 ag: agonists of human resolvin D1 receptor DRV1 (GPR32); activation, % at 76.9 µM; CHO-K1 GPR32 beta-arrestin PathHunter luminescence, 90 min; zero percent set by DMSO-only wells; O75388; AID 1346428; 2.5% of 48,000 active;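 active means activation of at least 60% and not above a set upper limit, about 1 call in 100 departs from these limits; inconclusive means activation of 40% to 60%, or above that upper limit; inactive means activation under 40%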; further: 0% is about no effect
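Agonism was scored as beta-arrestin recruitment to ProLink-fused GPR32 in stably transfected CHO-K1 cells, giving a chemiluminescent beta-Gal signal; compounds were incubated 90 min at 37 °C.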
B2AR arrestin ag: agonists recruiting beta-arrestin to human beta2-adrenergic receptor | P07550 | HTLA Tango cells, beta-arrestin recruitment, luciferase luminescence, 18 h | Potency, µM (top dose mostly 46.1 µM), most hits filed as activators | 44,000 tested, under 10 active | AID 1347077;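 further: potency means the concentration at half of the fitted maximal effect; 0% = DMSO and full agonism = EC100 isoproterenol or metaproterenol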
Target sequence (P07550 whole entry, looked up): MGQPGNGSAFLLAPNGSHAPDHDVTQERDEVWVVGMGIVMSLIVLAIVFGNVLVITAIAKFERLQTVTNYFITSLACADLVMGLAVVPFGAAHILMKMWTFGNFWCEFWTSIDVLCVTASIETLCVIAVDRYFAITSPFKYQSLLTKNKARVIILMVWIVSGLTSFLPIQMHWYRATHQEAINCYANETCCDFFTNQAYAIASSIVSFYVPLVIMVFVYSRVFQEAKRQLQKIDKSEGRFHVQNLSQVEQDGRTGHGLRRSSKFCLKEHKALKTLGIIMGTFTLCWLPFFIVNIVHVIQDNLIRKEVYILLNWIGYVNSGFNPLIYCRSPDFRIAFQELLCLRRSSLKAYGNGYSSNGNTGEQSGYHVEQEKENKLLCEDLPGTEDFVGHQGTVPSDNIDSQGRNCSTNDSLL
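Tango cell line, 1% FBS DMEM; cpd titration up to 46 microM; 18 hr, 37 degrees C, 5% CO2. Luciferin/ATP substrate mix added, 15 min RT, luminescence. %Activity, CRC fitting, curve-class categorization.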
PTAP-TSG101 blk: blocks PTAP binding to human TSG101, validation; Q99816; Fluorescence polarization, FITC-PTAP peptide/Tsg101, 20 min; Potency, µM (series often up to 115 µM), most hits filed as inhibitors; 44,000 tested, under 10 active; AID 1347069; further: potency means the concentration at half of the fitted maximal effect; 0% is about no effect
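Fluorescence polarization binding of Tsg101 binding domain (10 uM final) to FITC-labeled PTAP-motif peptide (50 nM final) in HEPES pH 7.5/NaCl/Tween 20/EDTA/TCEP buffer; 20 min at r.t. Actives by curve class, <25 µM, efficacy <60% inhibition.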
Active calls of the source: *; i = inactive; u = inconclusive; x = not tested or not shown; ! = repeats disagree; [ ] = another dose, or the depositor's remark. Hits are enriched below; roughly 2.8% of the tested compounds scored in any of these assays. Unless noted, the call rests on the fitted dose curve; in most records, active means well fitted curve in the direction sought with a large enough effect; inconclusive means small, poorly fitted or top-dose-only effect, or another doubt; inactive means no such curve, though single readings can be large; an effect the other way counts as inactive or inconclusive.

SMILES | GALK inhibitor | FH mod | GALC G270D act | GPR32 ag | B2AR arrestin ag | PTAP-TSG101 blk
Cc1noc(C)c1S(=O)(=O)Nc1ccc(C(=O)Nc2ccc(Br)cc2)cc1 | -5.3% | u | i | 95.4* | i | i
CC(CO[C@@H]1O[C@H](COC(=O)/C=C/c2ccc(O)c(O)c2)[C@@H](O)[C@H](O)[C@H]1O)C1(O)COC(=O)C1 (some centres undefined) | x | -1.6%[53.3 µM] | x | x | x | x
Cc1ccccc1-c1nc(CS(=O)(=O)CC(=O)NCCCc2ccccc2)c(C)o1 | -2.4% | -28.8% | i | 79.9* | i | i
CC(C)(C)OC(=O)N1CCC(c2c(C(=O)N3CCCCC3)cnn2-c2cccc(F)c2)CC1 | -1.4% | -20.2% | 10µM* | 2.2 | i | i
CC(C)NC(=O)Cn1nc(N2CCN(c3ccccc3)CC2)ccc1=O | -0.2% | 1.5% | i | -16.6 | i | i
Cc1ccc(-n2ncc3c(NCCCc4ccccc4)ncnc32)cc1 | -1.1% | 0.4% | i | 12.1 | i | i
Cc1cc(-c2nc(-c3ccc(OC(F)(F)F)cc3)no2)nn1Cc1ccnc(N2CCN(C3CC3)CC2)c1 | x | -5.1% | x | x | x | x
N#Cc1ccccc1NC(=O)c1cc2c(=O)n3ccccc3nc2s1 | 0.2% | -6.5% | u | 6.1 | i | i
Cc1ccc(CNc2ncnc3c2cnn3-c2ccc(C)cc2C)cc1 | 2.0% | u | i | 61.2* | i | i
CC1(C)CC2C3=CCC4C5(C)CCC(OC6OC(CO)C(O)C(OC7OC(CO)C(O)C(OC8OC(CO)C(O)C(OC9OC(COC%10OC(CO)C(O)C(O)C%10O)C(O)C(O)C9O)C8O)C7O)C6O)C(C)(C)C5CCC4(C)C3(C)CCC2(C(=O)O)CC1O (centres undefined) | x | -0.1%[13.5 µM] | x | x | x | x
O=c1cc(-c2ccccc2)oc2c(O)c(O)ccc12 | x | 15.8µM* | x | x | x | x
O=c1cc(CSc2n[nH]c(-c3ccccc3)n2)[nH]c2ccccc12 | -0.3% | -13.8% | i | 93.0* | i | i
Cc1cc(-c2ccc(/C=C3\SC(=Nc4ccc(Cl)c(C(=O)O)c4)NC3=O)o2)c([N+](=O)[O-])cc1C | x | 25.1µM* | x | x | x | x
NC(=NCCCCCCN=C(N)/N=C(\N)Nc1ccc(Cl)cc1)/N=C(\N)Nc1ccc(Cl)cc1 | x | 32.0% | i | 86.5* | x | x
N#Cc1c(-n2ncnc2-c2ccc(F)cc2)sc2c1CCCCC2 | -0.7% | -14.7% | i | 69.0* | i | i
CCS(=O)(=O)N1CCc2cc(C(=O)N3CCN(c4cccc(C(F)(F)F)c4)CC3)ccc21 | 2.5% | -34.5% | i | 64.7* | i | i
COc1ccc(-c2noc(CSc3nc4ccccc4[nH]3)n2)cc1OC | -2.1% | -18.1% | i | 67.0* | i | i
COc1ccccc1N(CC(=O)NCCSCc1cccc(Cl)c1)S(C)(=O)=O | 3.6% | -11.0% | i | 87.7* | i | i
COc1ccc(NC(=O)c2sc3nc4c(cc3c2N)CCCCCC4)cc1Cl | 0.2% | 9.8% | i | 26.5 | i | i
Cc1cc(Nc2nn(-c3ccccc3)c(=O)c3ccccc23)n[nH]1 | x | 3.6% | x | x | x | x
CCC(C(=O)OCCN1CCOC(c2ccccc2)C1C)c1ccccc1 (centres undefined) | x | -4.8%[53.3 µM] | i | 61.8* | x | x
COc1ccc(CCNC(=O)c2cc3c(-c4ccc(OC)c(OC)c4)nn(C)c3s2)cc1OC | 7.7% | 31.6µM* | i | 6.0 | i | i
COc1cc(OC)cc(C(=O)NCC(c2cccs2)S(=O)(=O)c2ccc(F)c(C)c2)c1 (centres undefined) | -2.6% | 1.4% | i | -12.2 | i | i
Cc1cc(Br)ccc1NC(=O)c1coc(=O)c2ccccc12 | -2.0% | -4.3% | i | 71.9* | i | i
CC1OC2OC(=O)C3(C)CC4C5(CO5)C5=CC(=O)OC(C)(C)C5=CC(=O)C4(C)C(C1=O)C23 (centres undefined) | x | 3.1%[53.3 µM] | x | x | x | x
SMILES | GALK inhibitor | FH mod | GALC G270D act | GPR32 ag | B2AR arrestin ag | PTAP-TSG101 blk
CCNc1nc(NCc2ccc(F)cc2)c2cnn(C)c2n1 | -2.9% | 1.0% | i | 72.2* | i | i
Cc1nc(N2CCCC2)ncc1C(=O)Nc1ccc(OC(F)(F)F)cc1 | -3.9% | -6.7% | i | 39.4 | i | i
CCn1c(CN2CCCCC2)nc2cc(NC(=O)c3ccc([N+](=O)[O-])cc3)ccc21 | 1.9% | 4.8% | i | 70.5* | i | i
CCOCCCN1C(=O)c2[nH]nc(-c3ccccc3O)c2C1c1ccc(CC)cc1 (centres undefined) | 1.9% | -26.4% | i | -10.1 | 7.08µM* | i
COc1ccc2nccc(C(=O)CC[C@@H]3CCN(CC#Cc4cc(F)cc(F)c4F)C[C@@H]3C(=O)O)c2c1 | x | -11.2% | x | x | x | x
C=CC(=O)Nc1cc(Nc2nccc(-c3cn(C)c4ccccc34)n2)c(OC)cc1N(C)CCN(C)C | x | -0.1% | x | x | x | x
Cc1ccc(OCC(=O)Nc2c(Cl)ccc3nsnc23)cc1C | 0.0% | -2.6% | i | 84.5* | i | i
CCn1c(=O)cc(OCC(=O)Nc2ccccc2Cl)c2ccccc21 | 1.4% | -11.6% | u | -16.7 | i | i
Cn1c(=O)n(C)c2cc(N3CCOCC3)c(NS(=O)(=O)c3cccc(C#N)c3)cc21 | -3.0% | 15.8µM* | i | -15.5 | i | i
Cc1ccc(CN2CCCn3nc(C(=O)NCCc4ccc(Cl)cc4)cc3C2=O)cc1 | 3.0% | -8.3% | i | 115.2* | i | i
CCNC(=O)N1CCN(CCCC(c2ccc(F)cc2)c2ccc(F)cc2)CC1 | x | -29.7%[53.3 µM] | i | 112.4*! | x | x
O=C(NCCc1ccc(Cl)cc1)c1cc2c(s1)-c1ccccc1OC2 | -11.3% | -3.9% | i | 62.4* | i | i
CC1CCc2c(sc(NC(=O)C3c4ccccc4Oc4ccccc43)c2C#N)C1 (centres undefined) | 1.7% | -15.8% | i | -6.5 | i | i
COC(=O)C1=CO[C@@H](O[C@@H]2O[C@H](CO)[C@@H](O)[C@H](O)[C@H]2O)[C@@H]2C(CO)=CC[C@]12O | x | 8.1%[53.3 µM] | x | x | x | x
